High-throughput results as filed in PubChem BioAssay.
ABHD5-PLIN5 inh: ABHD5-PLIN5 interaction inhibitors, primary screen, cell lysate, split luciferase complementation, luminescence. Perilipin-5 (Homo sapiens) + 1-acylglycerol-3-phosphate O-acyltransferase ABHD5 (Homo …. hit rate 0.78% among 360,000. inhibition, % at 4 µM. Split G. princeps luciferase complementation, 4 h;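 active = inhibition above the mean inhibition across every tested compound plus 3 SD, cut at about 22% in these data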;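 also: 0% = DMSO only wells and the 100% control is not disclosed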
Mdm2-MdmX inh: inhibitors of human Mdm2-MdmX association, primary screen, cell-based, luminescence, split luciferase, SaOS-2, uHTS; Protein Mdm4 (Homo sapiens) + E3 ubiquitin-protein ligase Mdm2 (Homo sapiens), …; SaOS-2 split-luciferase Mdm2/MdmX complementation; inhibition, % at 8 µM; hit rate 3% among 330,000; AID 485346, 2010;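 active = inhibition of at least 50% at 8 µM in the primary screen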
Target sequence (O15151 whole entry, looked up): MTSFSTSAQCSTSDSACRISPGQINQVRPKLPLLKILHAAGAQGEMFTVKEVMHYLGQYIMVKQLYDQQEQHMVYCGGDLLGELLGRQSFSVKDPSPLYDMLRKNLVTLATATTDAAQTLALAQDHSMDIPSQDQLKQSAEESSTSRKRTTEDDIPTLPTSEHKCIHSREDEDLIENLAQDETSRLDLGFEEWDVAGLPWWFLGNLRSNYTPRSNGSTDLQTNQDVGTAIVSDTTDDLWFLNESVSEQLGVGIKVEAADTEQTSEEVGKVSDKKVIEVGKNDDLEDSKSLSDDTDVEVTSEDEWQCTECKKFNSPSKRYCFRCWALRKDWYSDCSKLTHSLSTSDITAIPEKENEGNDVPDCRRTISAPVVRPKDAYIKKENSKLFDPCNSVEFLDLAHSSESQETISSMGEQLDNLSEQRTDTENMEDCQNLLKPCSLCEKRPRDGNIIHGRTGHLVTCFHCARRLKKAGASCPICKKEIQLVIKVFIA
Target sequence (Q00987 whole entry, looked up): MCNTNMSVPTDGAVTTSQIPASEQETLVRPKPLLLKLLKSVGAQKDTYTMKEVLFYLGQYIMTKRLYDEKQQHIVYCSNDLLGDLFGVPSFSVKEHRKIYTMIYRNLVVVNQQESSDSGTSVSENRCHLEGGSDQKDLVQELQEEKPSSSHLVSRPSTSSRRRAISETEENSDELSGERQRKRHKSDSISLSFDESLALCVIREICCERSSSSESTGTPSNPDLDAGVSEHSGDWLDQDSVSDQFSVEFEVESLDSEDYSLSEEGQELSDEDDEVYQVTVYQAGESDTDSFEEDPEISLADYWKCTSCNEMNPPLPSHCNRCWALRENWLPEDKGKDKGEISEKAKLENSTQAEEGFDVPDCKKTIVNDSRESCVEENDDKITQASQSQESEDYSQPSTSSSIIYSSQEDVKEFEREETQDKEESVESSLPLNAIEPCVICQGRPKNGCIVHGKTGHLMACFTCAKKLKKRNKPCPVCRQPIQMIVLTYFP
HIF-2a inh: HIF-2a reporter inhibitors, primary screen, luminescence, 786-0 RCC cells. hit rate 0.72% among 360,000. 786-0 RCC cells HIF-2a reporter, luciferase luminescence, overnight. inhibition, % at 18.8 µM;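 active = inhibition of the luminescence signal of 40% or more relative to plate controls, in a single-dose primary screen at 18.75 µM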
KKLEB tox: cytotoxicity in KKLEB CF airway cells, primary screen, cytotoxicity control for CF NF-kB inhibitor project, cell-based, uHTS, fluorescence assay plates. KKLEB CF airway cells viability, ATPlite luminescence, overnight; active compounds read low; cells stimulated with P. aeruginosa culture filtrate. hit rate 0.36% among 360,000. activity change (cytotoxicity), % at 5 µM. AID 602141, 2011;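 active = corrected activity change at or below -50% at 5 µM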
CF NFkB inh: inhibitors of PAF-induced NF-kB signaling, primary screen, cell-based, GFP fluorescence, uHTS; hit rate 0.86% among 360,000; KKLEB NF-kB-GFP reporter, GFP fluorescence overnight; inhibition, % at 5 µM;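 active = at least 50% inhibition at 5 µM, scaled per plate between neutral and stimulator controls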;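 also: PAF is a Pseudomonas aeruginosa culture filtrate used as stimulus; plate controls were PAF-stimulated DMSO wells for no effect and unstimulated DMSO wells for full effect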
Peg3 prom inh: Peg3 promoter-driven luciferase inhibitors, primary screen, cell-based, HeLa, luciferase luminescence; inhibition, % at 20 µM; HeLa PEG-Prom luciferase reporter, overnight; hit rate 1.7% among 360,000;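 active = inhibition of at least 50% at 20 µM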
ABHD5 PLIN5 conf: ABHD5-PLIN5 interaction inhibitors, confirmation, biochemical, luminescence; shares compounds with ABHD5-PLIN5 inh; inhibition, % at 4 µM; hit rate 67% among 2,200; AID 651612, 2012; in the data active = inhibition above about 23%;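 also: 0% = DMSO vehicle wells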
HNF4 counter: HNF4 dimerization inhibitors, counter-screen for ABHD5-PLIN5 interaction inhibitor project, biochemical, split-luciferase complementation, luminescence. shares compounds with ABHD5-PLIN5 inh. inhibition, % at 4 µM. hit rate 77% among 2,200;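 active = mean inhibition across replicate wells exceeding the computed hit threshold, cut at about 13% in these data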;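 also: light from luciferase halves that rejoin when HNF4 fusion proteins dimerize; 0% = DMSO only wells and the 100% control is not given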
* hit, by the source's call. This is a sample that favours compounds with a hit; in the whole collection about 4.6% have one here.

What do the screens show for `Cc1ccc(C(=O)/C=C/c2ccc(F)cc2)o1`?
ABHD5-PLIN5 inh: 42*; Mdm2-MdmX inh: 8; HIF-2a inh: -49; KKLEB tox: -17; CF NFkB inh: 6; Peg3 prom inh: -41; ABHD5 PLIN5 conf: 62*; HNF4 counter: 47*

Results for Cc1cccc(NC(=O)c2cc3c(=O)n4ccccc4nc3s2)c1 ?
ABHD5-PLIN5 inh: -11; Mdm2-MdmX inh: 7; HIF-2a inh: -127; KKLEB tox: 3; CF NFkB inh: -36; Peg3 prom inh: -80

How did CC(C)C[C@@H]1CN=C(N)N1C[C@@H]1CCCN1C[C@H](C)N1C[C@@H](Cc2ccccc2)N(CCc2ccc(Cl)c(Cl)c2)C1=N do in these assays?
ABHD5-PLIN5 inh: 27*; Mdm2-MdmX inh: -9; HIF-2a inh: 3; KKLEB tox: -10; CF NFkB inh: -2; Peg3 prom inh: 3; ABHD5 PLIN5 conf: 14; HNF4 counter: 2

Results for COc1ccccc1C(=O)NCC[N+](C)(C)C ?
ABHD5-PLIN5 inh: 1; HIF-2a inh: 0

Results for CCCCn1nnnc1C(c1cc2ccccc2o1)N1CCCN(C(=O)OC(C)(C)C)CC1 (stereo not drawn) ?
ABHD5-PLIN5 inh: 4; HIF-2a inh: 10

How did Cc1ccc(C)c(S(=O)(=O)N2CCN(C(=O)Cc3ccc(S(=O)(=O)N4CCOCC4)s3)CC2)c1 do in these assays?
ABHD5-PLIN5 inh: -16; Mdm2-MdmX inh: -23; HIF-2a inh: 5; KKLEB tox: 3; CF NFkB inh: 10; Peg3 prom inh: 19

What do the screens show for `CC(=O)c1cccc(OCC(=O)c2cc(C)n(-c3cc(C)on3)c2C)c1`?
ABHD5-PLIN5 inh: -4; Mdm2-MdmX inh: 14; HIF-2a inh: -15; KKLEB tox: -3; CF NFkB inh: -6; Peg3 prom inh: -10

What do the screens show for `CCOC(=O)C1(CCc2ccccc2)CCN(C(=O)Cc2nonc2C)CC1`?
ABHD5-PLIN5 inh: 7; Mdm2-MdmX inh: -5; HIF-2a inh: -170; KKLEB tox: 4; CF NFkB inh: -22; Peg3 prom inh: -143

Results for O=c1c2ccccc2nc2n1CCCCC2 ?
ABHD5-PLIN5 inh: -7; Mdm2-MdmX inh: 6; HIF-2a inh: 11; KKLEB tox: 7; CF NFkB inh: 4; Peg3 prom inh: 14

How did O=C(O)c1ccccc1Nc1cc(Cl)c2nonc2c1[N+](=O)[O-] do in these assays?
ABHD5-PLIN5 inh: 29*; Mdm2-MdmX inh: 4; HIF-2a inh: 18; KKLEB tox: 1; CF NFkB inh: -12; Peg3 prom inh: 14; ABHD5 PLIN5 conf: 80*; HNF4 counter: 95*

Results for CCOC(=O)c1ccccc1NC(=O)COc1cc(=O)n(CC)c2ccccc12 ?
ABHD5-PLIN5 inh: 4; Mdm2-MdmX inh: 25; HIF-2a inh: 8; KKLEB tox: 5; CF NFkB inh: -20; Peg3 prom inh: 9

How did Cc1ccc(S(=O)(=O)N2C[C@H]3n4c(=O)ccc(=O)n4C[C@H](OC(=O)NCc4ccccc4F)[C@@]3(O)C2)cc1 do in these assays?
ABHD5-PLIN5 inh: 25*; HIF-2a inh: 20; KKLEB tox: -8; CF NFkB inh: 44; Peg3 prom inh: 11; ABHD5 PLIN5 conf: 49*; HNF4 counter: 42*

Results for O=C(N1CCCCC1)C1(S(=O)(=O)c2ccccc2)CC=CC1 ?
ABHD5-PLIN5 inh: 33*; Mdm2-MdmX inh: 7; HIF-2a inh: -72; KKLEB tox: 11; CF NFkB inh: -2; Peg3 prom inh: -45; ABHD5 PLIN5 conf: 2; HNF4 counter: 0

What do the screens show for `CCOC(=O)C1CCN(Cc2ccccc2C(F)(F)F)CC1`?
ABHD5-PLIN5 inh: 4; Mdm2-MdmX inh: -25; HIF-2a inh: 1; KKLEB tox: -18; CF NFkB inh: 14; Peg3 prom inh: 6

Results for Clc1nssc1=Nc1ccc(Br)cc1 ?
ABHD5-PLIN5 inh: 24*; HIF-2a inh: -65; KKLEB tox: -4; CF NFkB inh: 24; Peg3 prom inh: -21; ABHD5 PLIN5 conf: 23*; HNF4 counter: 71*

What do the screens show for `Cc1nnc(SCc2ccccc2)nc1/C=C/NOCc1ccc(Cl)cc1Cl`?
ABHD5-PLIN5 inh: 26*; Mdm2-MdmX inh: -2; HIF-2a inh: -3; KKLEB tox: 5; CF NFkB inh: 2; Peg3 prom inh: 20; ABHD5 PLIN5 conf: 15; HNF4 counter: 25*

Results for COc1ccc(/C=C/C(=O)c2ccccc2)cc1Cn1nnc2ccccc21 ?
ABHD5-PLIN5 inh: 31*; Mdm2-MdmX inh: 17; HIF-2a inh: 35; KKLEB tox: -14; CF NFkB inh: 37; Peg3 prom inh: 43; ABHD5 PLIN5 conf: 73*; HNF4 counter: 66*

Results for CCOc1ccc2cc(/C=C/C(=O)c3ccco3)c(Cl)nc2c1 ?
ABHD5-PLIN5 inh: 25*; Mdm2-MdmX inh: 8; HIF-2a inh: -100; KKLEB tox: 0; CF NFkB inh: 2; Peg3 prom inh: -162; ABHD5 PLIN5 conf: 71*; HNF4 counter: 56*

What do the screens show for `COc1ccc(NC(=O)C(c2ccccc2)n2c(=O)c(-c3ccco3)nc3ccccc32)cc1` (stereo not drawn)?
ABHD5-PLIN5 inh: 23*; HIF-2a inh: -8; ABHD5 PLIN5 conf: 33*; HNF4 counter: 11

How did CCCN(CC1CC1)C(=S)NC(=O)c1cc(Br)ccc1Cl do in these assays?
ABHD5-PLIN5 inh: 24*; Mdm2-MdmX inh: 11; HIF-2a inh: 5; KKLEB tox: 27; CF NFkB inh: -35; Peg3 prom inh: 9; ABHD5 PLIN5 conf: 2; HNF4 counter: -7
